In PubChem BioAssay (NCATS):
A number with no mark means an inactive call. Results filed as inconclusive are left out. Active and inactive are the calls of the source. The call rests on the fitted dose curve; in most records, active means well fitted inhibition curve with a large enough effect; inconclusive means small, poorly fitted or top-dose-only effect; inactive means flat fitted curve, though single readings scatter.

These compounds were tested against Phospholipid hydroperoxide glutathione peroxidase GPX4 (Homo sapiens) (UniProt P36969) (assay: Primary qHTS Assay for Inhibitors of Recombinant Selenoprotein Glutathione Peroxidase 4 (GPX4) (AID 1845192; further: nearly all actives have a fitted effect of over 65% in size; on activity change, negative = inhibition: on the % scale 0 is the no-effect control and ±100 the full control effect)). Settings: recombinant GPX4, GR-coupled NADPH fluorescence, 15 min; series mostly up to 50 µM; activity change, negative = inhibition: at the top concentration.
Chain of Phospholipid hydroperoxide glutathione peroxidase GPX4 (Homo sapiens) (P36969 whole entry, looked up): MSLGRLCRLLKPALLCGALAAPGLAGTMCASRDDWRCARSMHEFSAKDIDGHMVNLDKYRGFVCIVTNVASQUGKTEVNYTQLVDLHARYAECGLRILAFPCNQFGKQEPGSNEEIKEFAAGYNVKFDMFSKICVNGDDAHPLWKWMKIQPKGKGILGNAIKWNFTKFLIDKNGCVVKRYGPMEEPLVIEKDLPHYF
Summary of the method: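 GR-coupled readout: 100 nM GR, 1 mM GSH, 0.5 mM NADPH; NADPH fluorescence (ex 340/em 450 nm) read at t=0 and after 15 min RT. GPX4 200 nM, preincubated 30 min with compound; substrate 0.5 mM CHP.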
`CC(N[C@H]1C[C@H]1c1ccccc1)c1ccc2c(c1)OCCO2` (stereo partly drawn) was tested, and the “activity change, negative = inhibition” value was 1.61%. For `N=c1c2c(-c3ccccc3)c(-c3ccccc3)n(Cc3ccccc3)c2ncn1C1CCC(O)CC1` (stereo not drawn), the “activity change, negative = inhibition” value was -7.68%. For `CC(C)[C@H]1C(=O)N[C@H](CO)Cc2c[nH]c3cccc(c23)N1C`, the “outcome” value was “inactive [at 27.8 µM]”. For `Cc1ccccc1-n1c(Cn2ncc3c(N)ncnc32)nc2cccc(C)c2c1=O`, the “activity change, negative = inhibition” value was 4.89%. `CC(=O)Nc1ccc(OC[C@](C)(O)C(=O)Nc2ccc([N+](=O)[O-])c(C(F)(F)F)c2)cc1` was tested, and the “activity change, negative = inhibition” value was -5.14%. `CC(=O)[O][Hg][c]1ccccc1` was tested, and the “outcome” value was “inactive”. In the case of `CC(C)N(CCNC(=O)CN1CCCC1=O)C(C)C`, the “activity change, negative = inhibition” value is reported as 7.59%. For `O=C(NCC1CCOCC1)c1cnc(Nc2ccc(Cl)cc2Cl)nc1C(F)(F)F`, the Potency was “inactive”. For `COc1ccc(C(=O)c2c(C)n(CCN3CCOCC3)c3cc(I)ccc23)cc1`, the “activity change, negative = inhibition” value was -8.4%. With `Cc1[nH]nc2ccc(-c3cncc(OC[C@@H](N)Cc4c[nH]c5ccccc45)c3)cc12` the Potency was “inactive”. For `CCN1C[C@]2(OC(=O)c3ccccc3NC(C)=O)CC[C@H](OC)[C@@]34[C@H]5CC6[C@@H](OC)C[C@](O)(C(C[C@@H]23)[C@@H]14)[C@@]5(O)[C@@H]6OC`, the “activity change, negative = inhibition” value was -5.02%. In the case of `C/C=C(/C)C(=O)O[C@H]1C(C)=C2[C@H]([C@@H]1OC(=O)CCCCCCC)[C@@](C)(OC(C)=O)C[C@H](OC(=O)CCC)[C@@]1(O)[C@H]2OC(=O)[C@@]1(C)O`, the Potency is reported as “inactive”. In the case of `COC(=O)c1cncn1C(C)c1ccccc1` (stereo not drawn), the “activity change, negative = inhibition” value is reported as 0.357%. For `CC(C)(O)C(=O)Nc1ccc([N+](=O)[O-])c(C(F)(F)F)c1`, the “activity change, negative = inhibition” value was -2.33%. `CC(C)(C)NC[C@H](O)c1ccc(O)cc1Cl` was tested, and the “activity change, negative = inhibition” value was -9.26%. In the case of `COC1=C[C@@H]2[C@@H]3Cc4ccc(OC)c(O)c4[C@]2(CCN3C)CC1=O`, the “activity change, negative = inhibition” value is reported as 0.241%. `NC1=NC(=O)N2CC12` (stereo not drawn) was tested, and the Potency was “inactive”. With `CCN(CC)C(=O)c1ccc(C2=CC3(CCNCC3)Oc3cccc(O)c32)cc1` the “activity change, negative = inhibition” value was -4.61%. With `Clc1ccccc1C(c1ccccc1)(c1ccccc1)n1cccn1` the “activity change, negative = inhibition” value was -7.69%. For `O=C(Nc1ccncc1)C(=O)c1cn(Cc2ccc(Cl)cc2)c2ccccc12`, the “activity change, negative = inhibition” value was 0.475%. `O=[N+]([O-])c1ccc([As](=O)(O)O)cc1` was tested, and the “activity change, negative = inhibition” value was -8.11%. In the case of `NC(CP(=O)(O)O)C(=O)O` (stereo not drawn), the “outcome” value is reported as “inactive”. `O=C(O)CNC(=O)c1c(O)c2ccccc2n(Cc2ccccc2)c1=O` was tested, and the “activity change, negative = inhibition” value was 2.35%. With `C1CCC(NC2CCCCC2)CC1` the “outcome” value was “inactive”.

These compounds were tested against Luciferin 4-monooxygenase (Photinus pyralis) (UniProt P08659) (assay: Primary firefly luciferase (FLuc) qHTS assay for identification of artifact compounds. (AID 1845220; further: nearly all actives have a fitted effect of over 60% in size;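 on activity change, negative = inhibition: plate controls were DMSO vehicle for no effect and no enzyme for full effect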)). Settings: purified firefly luciferase, luminescence, 5 min; series mostly up to 54.1 µM; activity change, negative = inhibition: at the top concentration.
Summary of the method: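 qHTS, 15 min compound preincubation with substrate (10 uM luciferin, 10 uM ATP) at RT, then 10 nM FLuc; 5 min; luminescence; % inhibition vs no-enzyme/DMSO controls, 4-parameter Hill fit.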
In the case of `CC(N[C@H]1C[C@H]1c1ccccc1)c1ccc2c(c1)OCCO2` (stereo partly drawn), the “activity change, negative = inhibition” value is reported as -17.1%. `Cc1ccccc1-n1c(Cn2ncc3c(N)ncnc32)nc2cccc(C)c2c1=O` was tested, and the outcome was “inactive”. For `CC(=O)Nc1ccc(OC[C@](C)(O)C(=O)Nc2ccc([N+](=O)[O-])c(C(F)(F)F)c2)cc1`, the outcome was “inactive”. For `CC(C)N(CCNC(=O)CN1CCCC1=O)C(C)C`, the outcome was “inactive”. `O=C(NCC1CCOCC1)c1cnc(Nc2ccc(Cl)cc2Cl)nc1C(F)(F)F` was tested, and the outcome was “inactive”. In the case of `Cc1[nH]nc2ccc(-c3cncc(OC[C@@H](N)Cc4c[nH]c5ccccc45)c3)cc12`, the “activity change, negative = inhibition” value is reported as 4.89%. For `C/C=C(/C)C(=O)O[C@H]1C(C)=C2[C@H]([C@@H]1OC(=O)CCCCCCC)[C@@](C)(OC(C)=O)C[C@H](OC(=O)CCC)[C@@]1(O)[C@H]2OC(=O)[C@@]1(C)O`, the “activity change, negative = inhibition” value was -7.83%. With `CCOC(=O)Nc1ccc(NCc2ccc(F)cc2)cc1N` the outcome was “inactive”. With `CC(C)(C)NC[C@H](O)c1ccc(O)cc1Cl` the “activity change, negative = inhibition” value was -5.24%. For `COC1=C[C@@H]2[C@@H]3Cc4ccc(OC)c(O)c4[C@]2(CCN3C)CC1=O`, the “activity change, negative = inhibition” value was 3.35%. In the case of `CCN(CC)C(=O)c1ccc(C2=CC3(CCNCC3)Oc3cccc(O)c32)cc1`, the outcome is reported as “inactive”. For `O=C(O)CNC(=O)c1c(O)c2ccccc2n(Cc2ccccc2)c1=O`, the “activity change, negative = inhibition” value was -10.1%.

These compounds were tested on Nanoluciferase (engineered Oplophorus gracilirostris luciferase) (assay: Primary Nanoluciferase (NLuc) qHTS assay for identification of artifact compounds. (AID 1845222;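 further: 0% = DMSO and -100% = no enzyme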)). Settings: NLuc-conditioned medium, Nano-Glo luminescence, 5 min; series mostly up to 54.1 µM; activity, negative = inhibition: at the top concentration.
Summary of the method: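 Luminescence read-out of secreted NLuc in S16 cell conditioned medium (1:55); compounds tested with 15 min RT preincubation, then Nano-Glo substrate 1:100, 5 min. % inhibition vs no-enzyme and DMSO controls, 4-parameter Hill fit.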
In the case of `CC(N[C@H]1C[C@H]1c1ccccc1)c1ccc2c(c1)OCCO2` (stereo partly drawn), the “activity, negative = inhibition” value is reported as -11.8%. With `Cc1ccccc1-n1c(Cn2ncc3c(N)ncnc32)nc2cccc(C)c2c1=O` the “activity, negative = inhibition” value was 0.984%. In the case of `CC(=O)Nc1ccc(OC[C@](C)(O)C(=O)Nc2ccc([N+](=O)[O-])c(C(F)(F)F)c2)cc1`, the “activity, negative = inhibition” value is reported as 3.92%. In the case of `CC(C)N(CCNC(=O)CN1CCCC1=O)C(C)C`, the “activity, negative = inhibition” value is reported as 0%. `O=C(NCC1CCOCC1)c1cnc(Nc2ccc(Cl)cc2Cl)nc1C(F)(F)F` was tested, and the “activity, negative = inhibition” value was -6.42%. In the case of `Cc1[nH]nc2ccc(-c3cncc(OC[C@@H](N)Cc4c[nH]c5ccccc45)c3)cc12`, the “activity, negative = inhibition” value is reported as -0.982%. In the case of `C/C=C(/C)C(=O)O[C@H]1C(C)=C2[C@H]([C@@H]1OC(=O)CCCCCCC)[C@@](C)(OC(C)=O)C[C@H](OC(=O)CCC)[C@@]1(O)[C@H]2OC(=O)[C@@]1(C)O`, the “activity, negative = inhibition” value is reported as -1.31%. In the case of `CCOC(=O)Nc1ccc(NCc2ccc(F)cc2)cc1N`, the “activity, negative = inhibition” value is reported as 4.05%. For `CC(C)(C)NC[C@H](O)c1ccc(O)cc1Cl`, the “activity, negative = inhibition” value was 0.0239%. For `COC1=C[C@@H]2[C@@H]3Cc4ccc(OC)c(O)c4[C@]2(CCN3C)CC1=O`, the “activity, negative = inhibition” value was 2.62%. In the case of `CCN(CC)C(=O)c1ccc(C2=CC3(CCNCC3)Oc3cccc(O)c32)cc1`, the “activity, negative = inhibition” value is reported as 1.19%. For `O=C(O)CNC(=O)c1c(O)c2ccccc2n(Cc2ccccc2)c1=O`, the “activity, negative = inhibition” value was -16.6%.
